# Hits are enriched below; roughly 3.5% of the tested compounds scored in any of these assays.
# Sm TGR block = S. mansoni TGR enzyme inhibition; hit rate 3% among 360,000; AID 485364; Potency, µM (doses to about 114 µM), without a hit: top-dose activity change, negative = inhibition, most hits filed as inhibitors; purified TGR, DTNB reduction, TNB absorbance 405 nm; Q962Y6; further: on the % scale 0 is the no-effect control and ±100 the full control effect; nearly all actives have a fitted effect of over 60% in size
#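 TGR 20 nM + NADPH 100 uM (dispensed conc.), cpd preinc 15 min RT; start with NADPH (500 uM addition) then DTNB (15 mM addition). Kinetic TNB absorbance, 405 nm filter. Four-parameter Hill fit across titration.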
# RE007 growth inh = less growth of the S. pombe RE007 Vpr strain; hit rate 0.21% among 360,000; Potency, µM (highest dose often 92.2 µM), for inactives: top-dose activity change, negative = less growth, actives largely listed as inhibitors; S. pombe RE007 Vpr strain, BacTiter-Glo ATP luminescence, 24 h; active means well fitted falling curve with a large enough effect; inconclusive means small, poorly fitted or top-dose-only effect; inactive means no such curve, though single readings can be large or run the other way; further: on the % scale 0 is the no-effect control and ±100 the full control effect; nearly all actives have a fitted effect of over 50% in size
#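 Fission yeast strain RE007, carrying one chromosomally integrated HIV-1 vpr copy, was seeded at OD 0.01 in PMG+AL medium with 23 nL pinned compound. After 24 h at 30 °C and 99% humidity, viability was read by BacTiter-Glo luminescence.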
# FBPA Giardia inh = Giardia lamblia aldolase inhibition; AID 2451; hit rate 0.71% among 290,000; A8B2U2; Potency, µM (highest dose often 59.6 µM), without a hit: at the highest dose activity, negative = inhibition, hits mostly inhibitors; purified Giardia FBPA; further: on the % scale 0 is the no-effect control and ±100 the full control effect; nearly all actives have a fitted effect of over 55% in size
# Target sequence (A8B2U2 whole entry, looked up): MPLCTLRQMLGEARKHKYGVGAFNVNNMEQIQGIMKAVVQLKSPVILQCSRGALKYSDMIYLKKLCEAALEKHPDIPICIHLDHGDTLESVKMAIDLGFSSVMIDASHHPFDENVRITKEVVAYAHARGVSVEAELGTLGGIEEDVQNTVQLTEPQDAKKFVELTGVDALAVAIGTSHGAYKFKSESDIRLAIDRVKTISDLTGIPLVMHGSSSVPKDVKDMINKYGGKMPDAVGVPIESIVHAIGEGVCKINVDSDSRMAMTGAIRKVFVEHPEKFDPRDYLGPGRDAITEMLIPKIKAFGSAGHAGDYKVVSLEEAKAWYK
#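 Giardia FBPA (40 nM reagent) was preincubated 10 min at RT with compound (up to 57.5 uM final), then substrate plus GAPDH/TPI/NAD/arsenate coupling system with diaphorase/resazurin was added; resorufin fluorescence (525/598 nm) was read after 20 min.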
# LmPK inhibitor = LmPK (Leishmania mexicana) enzyme inhibition. hit rate 0.37% among 290,000. purified LmPK, Kinase-Glo ATP luminescence, 1 h. Potency, µM (series often up to 57.5 µM), for inactives: top-dose activity change, negative = inhibition, most hits filed as inhibitors; further: on the % scale 0 is the no-effect control and ±100 the full control effect
#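 qHTS format; LmPK 0.1 nM; substrates PEP 0.5 mM and ADP 0.1 mM. One-hour room-temperature incubation, then coupled luciferase luminescence; 0.5 nM enzyme wells mark activation.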
# TbPYK inhibitor = T. brucei pyruvate kinase inhibition; Potency, µM (doses to about 76.8 µM), without a hit: at the highest dose activity, negative = inhibition, actives largely listed as inhibitors; AID 624173; hit rate 0.12% among 410,000; TbPYK enzyme, Kinase-Glo Plus ATP luminescence, 45 min; further: on the % scale 0 is the no-effect control and ±100 the full control effect; nearly all actives have a fitted effect of over 50% in size
#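 In this concentration-response screen, enzyme-free wells defined baseline while DMSO plates tracked drift. Each reaction combined TbPYK, substrate, compound and 130 uM ADP for 45 min at room temperature. Kinase-Glo Plus luminescence gave the signal.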
# NS1 function inh = influenza NS1 inhibition; Potency, µM (series often up to 46.1 µM), for inactives: top-dose activity, positive = more growth; hit rate 0.4% among 270,000; AID 2326; calls by dose curve; further: actives are rising curves; nearly all actives have a fitted effect of over 50% in size
#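 In this qHTS, NS1 from influenza A is expressed in budding yeast, where it slows growth. Cells are switched from glucose to 2% galactose medium (pH 6.0, -URA), treated with compound, and growth recovery is read at OD600.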
# The depositor's hits bear a star; ? = inconclusive; / = not tested or not shown; [ ] = remark or other dose. Unless noted, the call rests on the fitted dose curve; in most records, active means well fitted curve in the direction sought with a large enough effect; inconclusive means small, poorly fitted or top-dose-only effect, or another doubt; inactive means no such curve, though single readings can be large; an effect the other way counts as inactive or inconclusive. Potency means the concentration at half of the fitted maximal effect.
SMILES,Sm TGR block,RE007 growth inh,FBPA Giardia inh,LmPK inhibitor,TbPYK inhibitor,NS1 function inh
O=Cc1ccc(OC2C=CC(c3ccccc3)OC2CO)cc1 (stereo not given),/,/,0.3%[12.9 µM],/,/,/
Cc1ccc(Cn2c(SCC(=O)NCc3ccccc3Cl)nc3ccsc3c2=O)cc1,-0.5%,/,/,/,4.3%,/
O=C(NCc1ccco1)c1cnc2sccn2c1=O,?,5.3%,2.8%,-1.5%,2.1%,8.4%
COc1ccc(-n2c(CN3CCN(c4ccccc4)CC3)nc3ccc([N+](=O)[O-])cc3c2=O)c(OC)c1,?,2.9%,-5.0%,-0.8%,-0.9%,-0.9%
COc1cc(Cl)c(C)cc1NC(=O)Cn1ncc2c1-c1cc(C)ccc1OC2,0.1%,/,/,/,-3.7%,/
COc1ccc(CNC(=O)COC(=O)c2cc(-c3ccco3)nc3ccccc23)cc1,11.2µM*,/,-15.1%,-5.8%,/,5.2%
COc1ccc(OC)c(S(=O)(=O)NCC(c2cccs2)S(=O)(=O)c2ccc(F)cc2)c1 (stereo not given),0.316µM*,/,/,/,1.8%,/
COC(=O)c1cccc(NC(=S)Nc2ccc(Cl)c(Cl)c2)c1,22.4µM*,-16.1%,-18.3%,3.4%,0.9%,-84.0%
C#CCOCCOCCOCCNc1nc(N2CCN(C(=O)[C@H](CCCCN)n3cc([C@@H](N)C(C)CC)nn3)CC2)nc(N2CCN(C(=O)[C@H](CCCCN)n3cc([C@@H](N)CC(C)C)nn3)CC2)n1 (stereo not given in full),39.8µM*,-8.4%,-1.2%,5.4%,2.4%,0.6%
CNc1ncnc(Sc2ccc(Cl)cc2)c1[N+](=O)[O-],0.562µM*,-8.2%,2.9%,9.5%,-12.0%,4.0%
O=C(Oc1c(Cl)cc(Cl)c2cccnc12)c1cccs1,?,5.62µM*,-6.7%,4.7%,10.3%,-17.4%
COc1cc(OC)c(N(C)C(=O)c2nn(C)c3c2CSc2ccccc2-3)cc1Cl,-2.1%,/,/,/,-2.2%,/
CCN(CC)C1=N/C(=C\c2ccco2)C(=O)N1c1ccccc1,44.7µM*,-8.6%,-3.1%,0.5%,-5.1%,-5.2%
C/C=C(\C)C(=O)N1CC2(CC(c3cccc(NC(=O)CC(c4ccccc4)c4ccccc4)c3)=NO2)C[C@H]1C(N)=O (stereo not given in full),0.0%,/,-22.3%,5.4%,/,-0.4%
Cc1ccc(S(=O)(=O)Nc2cc(Cl)c(O)c3ncccc23)cc1,15.8µM*,?,-23.9%,7.6%,-22.5%,-149.0%
Fc1ccccc1Nc1nc2c(s1)CCc1ccccc1-2,?,/,19.9µM*,-4.6%,/,-4.9%
CO/N=C(/CS(=O)(=O)c1ccc(C)cc1)c1ccc(OC)cc1,39.8µM*,-10.8%,?,3.3%,-7.2%,-8.6%
CCc1ccc(NC(=O)CCn2cccc2)cc1,?,-6.5%,0.6%,0.8%,-0.3%,-11.6%
CC1CCCCC1NC(=O)COC(=O)c1c2c(nc3ccccc13)/C(=C/c1ccco1)CC2 (stereo not given),14.1µM*,-8.3%,-14.8%,0.6%,-9.2%,23.7%
Cc1ccc(NC(=O)COc2ncnc3c(Cl)cc(Cl)cc23)cc1[N+](=O)[O-],4.47µM*,18.6%,1.5%,-3.7%,0.3%,2.3%
Cc1ccc(-n2c(=O)[nH]c3c(C(N)=O)nc(-c4ccc(C)o4)nc32)cc1,31.6µM*,1.3%,-2.1%,7.3%,-5.5%,?
Nc1nccc(/C=C/c2c(Cl)cccc2Cl)n1,20.9%,-2.0%,-5.4%,3.6%,-1.1%,-3.7%
Cc1cc(Cl)ccc1OCC(=O)OCC(=O)Nc1ccc(F)c([N+](=O)[O-])c1,4.5%,-17.9%,-2.1%,-0.3%,-9.1%,-76.9%
CCn1nc(C(=O)OCC(=O)N2CCc3ccccc32)c2ccccc2c1=O,20µM*,17.8%,14.7%,0.9%,-0.7%,-8.1%
C#CCOCCOCCOCCNc1nc(N2CCN(C(=O)[C@H]([C@@H](C)CC)n3cc([C@@H](N)CC(C)C)nn3)CC2)nc(N2CCN(C(=O)[C@H](Cc3ccc(O)cc3)n3cc([C@@H](N)CC(C)C)nn3)CC2)n1,0.0%,10.1%,0.8%,1.0%,0.0%,4.7%
SMILES,Sm TGR block,RE007 growth inh,FBPA Giardia inh,LmPK inhibitor,TbPYK inhibitor,NS1 function inh
Cc1cc(CN(C)C(=O)c2cc(COc3ccc4ncccc4c3)on2)on1,31.6µM*,12.3%,-2.4%,0.8%,-1.2%,-4.1%
O=C(NC(Cc1ccccc1)C(=O)O)/C(=C/c1ccccc1)NC(=O)c1ccc(Br)o1 (stereo not given),-6.2%,19.4%,10.9%,4.3%,11.8%,14.5%
O=C1NC(=O)C(=Cc2ccc(OCCOc3ccc([N+](=O)[O-])cc3)cc2)C(=O)N1,15.8µM*,4.9%,-9.9%,-4.9%,?,/
O=C1CC(N2CCN(Cc3ccccc3)CC2)C(=O)N1c1ccc2c(c1)OCCO2 (stereo not given),56.2µM*,6.4%,-6.4%,-11.3%,3.1%,-3.6%
CS(=O)(=O)c1ncc(Cl)c(C(=O)Nc2ccc(OC(F)F)cc2)n1,7.94µM*,-14.6%,2.6%,0.5%,4.6%,-62.5%
Cc1ccc(-c2nc(CS(=O)CC(=O)NCc3ccccn3)c(C)o2)cc1 (stereo not given),56.2µM*,-11.2%,-0.3%,7.2%,1.0%,?
O=C(O)CSc1ccc(NC(=O)Nc2ccccc2F)cc1,7.8%,?,9.0%,15.8µM*,?,-2.6%
CCCCC1(Br)C(=O)N(c2ccccc2)N(c2ccccc2)C1=O,14.1µM*,23.6%,/,/,?,/
NCCCCC(NC(=O)C1CCCN1C(=O)C1CSSCC(N)C(=O)NC(Cc2ccccc2)C(=O)NC(Cc2ccccc2)C(=O)NC(CCC(N)=O)C(=O)NC(CC(N)=O)C(=O)N1)C(=O)NCC(N)=O (stereo not given),/,/,/,/,4.5%,/
Cc1ccc(NC(=O)Cn2nc(-c3ccco3)ccc2=O)cc1Cl,6.31µM*,4.9%,-2.7%,0.8%,-5.3%,10.6%
Cc1ccc(NC(=O)CSCC(=O)N2CCN(C(=O)c3ccco3)CC2)cc1,-8.6%,-6.3%,/,/,2.1%,/
CCn1c(CNS(=O)(=O)c2ccc(Br)cc2)nnc1SC,3.55µM*,10.9%,/,-1.3%,-3.0%,-3.9%
CCn1c(=O)c2cc(C(=O)Nc3cccc(C(F)(F)F)c3)sc2c2ccccc21,6.8%,/,/,/,-7.8%,/
O=C1CC(N2CCN(c3ccccc3)CC2)C(=O)N1c1ccc(Cl)cc1 (stereo not given),?,-4.5%,-2.5%,8.1%,2.8%,4.3%
COc1ccc(CCNC(=O)c2cnn(-c3ccc(C)c(C)c3)c2NC(=O)c2ccco2)cc1OC,11.3%,-17.4%,-4.8%,0.8%,1.6%,-22.5%
CC(C)N(Cc1ccccc1)C(=O)C1CCCN(c2ncnc3onc(-c4ccc(F)cc4)c23)C1 (stereo not given),-1.5%,/,/,/,-0.9%,/
COc1cccc(CNC(=O)CCn2nc(C)c3c(C)n(-c4ccccc4)nc3c2=O)c1,3.5%,/,/,/,-6.5%,/
C#C[C@]1(OC(=O)CCCCCC)CC[C@H]2C3CCC4=CC(=O)CC[C@@H]4[C@H]3CC[C@@]21C (stereo not given in full),/,/,/,/,1.1%,/
O=C(CSc1nnc(Cc2cccs2)n1Cc1ccco1)Nc1cc(Cl)cc(Cl)c1,35.5µM*,11.6%,3.4%,2.4%,3.2%,-4.9%
CN(C)/C=C/C(=O)c1ccc(Br)cc1,/,-19.0%,-1.6%,-8.6%,5.4%,-61.5%
COc1cccc(C2=Nn3c(nnc3-c3ccccc3C)SC2)c1,/,/,9.98µM*,/,/,/

# Assay outcomes as filed in PubChem.
